# Test results from PubChem BioAssay AID720706 (Broad Institute, 2013).
# The whole screen tested about 350,000 compounds, of which about 5,500 (1.6%) were called active. The sample holds actives, similar compounds and a random draw of the others, so the mix is not that of the screen.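 The calls were made as follows: active = significant combined selectivity score with lowered wild-type GFP, culture density cut under 30%, mutant RFP and density less affected; inactive = any of these conditions unmet.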
# Experiment: GFP drop in mixed WT/humanized-ribosome E. coli culture – GFP/RFP fluorescence, OD600, single point, bacterial rRNA inhibitor project, primary screen (AID 720706)
# Details: E. coli WT GFP vs humanized-ribosome RFP mutants, 24 h; GFP signal change (wild-type ribosome): stronger effect = lower value, DMSO median 0, no signal -100; OD600 change: measured here: OD600 growth, DMSO median 0, no signal -100; RFP signal change: measured here: RFP humanized mutant strains, DMSO median 0, no signal -100, concentration not given here
SMILES,GFP signal change (wild-type ribosome),OD600 change [%],RFP signal change [%]
Cc1nc2ccc(NC(=O)C3CCCCC3)cc2s1,-1.32% (inactive),-0.83,-0.607
Cn1c(SCC(=O)c2cccs2)nnc1-c1ccco1,1.2% (inactive),2.27,0.555
COc1ccc(OC)c(-c2csc(NC(=O)C3=NNC(=O)CC3)n2)c1,-21.6% (inactive),-29.6,-5.17
COc1ccc(CNC(=O)C[C@@H]2CC[C@H](NC(=O)c3cccc(F)c3)[C@H](CO)O2)cc1,-0.639% (inactive),4.63,0.956
O=C(NCCc1c[nH]c2ccccc12)c1cccc(Br)c1,-23% (active),-17,3.38
O=C(c1ccncc1)N1CC(=O)N2[C@H](CO)[C@H](c3ccc(-c4ccccc4F)cc3)[C@@H]2C1,3.75% (inactive),-1.79,-0.215
CCC(=O)N(C)C[C@@H]1Oc2cc(C#CCOC)ccc2S(=O)(=O)N([C@@H](C)CO)C[C@@H]1C,2.66% (inactive),5.66,-0.769
CCC(=O)Nc1ccc2c(c1)OC[C@H](C)N(Cc1ccccc1OC)C[C@@H](C)[C@@H](OC)CN(C)C2=O,0.179% (inactive),4.08,2.06
CS(=O)(=O)N1CCc2cc(C(=O)Nc3ccccc3)ccc21,5.39% (inactive),2.75,3.33
COc1ccc(CNC(=O)C[C@@H]2C=C[C@@H](NC(=O)c3ccc4c(c3)OCO4)[C@@H](CO)O2)cc1,3.42% (inactive),5.74,-0.879
CN1C(=O)c2cc(NC(=O)C3CCC3)ccc2OC[C@@H]2O[C@@H](CC(=O)NCCc3ccncc3)CC[C@H]21,5.03% (inactive),10.1,-1.17
C[C@H](CO)N1C[C@H](C)[C@H](CN(C)Cc2ccc(C(=O)Nc3ccccc3N)cc2)Oc2ccc(NC(=O)Nc3ccccc3)cc2CC1=O,-24.5% (inactive),-22.3,1.58
NNc1nc2c(Cl)cccc2s1,-27.1% (active),-15.6,-0.505
COc1ccc(C2CC(c3ccccc3)=NN2C(=O)CSc2nccc(=O)[nH]2)cc1 (stereo not given),5.08% (inactive),8.39,-0.959
CC(C)NC(=O)Nc1cccc2c1O[C@H](CN(C)Cc1ccccc1)[C@H](C)CN([C@H](C)CO)C2=O,3.96% (inactive),10.7,-0.787
C=CCOC(=O)c1ccccc1C(=O)OCC=C,7.54% (inactive),7.92,12
Cc1cccc(-c2ccc([C@H]3[C@H](CO)N4CCCCN(S(=O)(=O)c5cn(C)cn5)C[C@@H]34)cc2)c1,2.02% (inactive),3.81,1.54
O=C(C[C@@H]1C[C@H]2c3cc(NS(=O)(=O)c4ccc(F)cc4)ccc3O[C@H]2[C@H](CO)O1)NC1CCCC1,-1.46% (inactive),-4.87,-0.359
COc1ccccc1OCCCC(=O)Nc1ccc2c(c1)OCCO2,-2.92% (inactive),-5.58,-2.87
Cc1nnc(SCc2ccc(C(=O)c3ccc(Cl)cc3)o2)n1-c1ccccc1,-32.1% (active),-22.7,3.57

SMILES,GFP signal change (wild-type ribosome),OD600 change [%],RFP signal change [%]
CC(C)NC(=O)/C(C#N)=C\c1ccc(N(C)C)c(Br)c1,-19.9% (active),-12.4,3.85
Nc1nonc1-n1nnc(C(=O)N/N=C/c2ccc(Cl)cc2)c1-c1ccc2c(c1)OCO2,0.08% (inactive),0.681,-3.98
CN(C)c1nc(=Nc2cccc(Cl)c2)ss1,-20.6% (active),-16.1,6.27
COc1ccc(NC(=O)CN(C)C(=O)c2cc(C3CC3)nn2-c2ccccc2)cc1,-22.4% (active),-10.8,5.24
Cc1[nH]c2ccc(C(=O)N3CCN(C)CC3)cc2c1C,6.6% (inactive),11,3.29
C[C@H]1CN([C@@H](C)CO)C(=O)Cc2cc(NC(=O)NC3CCCCC3)ccc2O[C@@H]1CN(C)Cc1ccc(Oc2ccccc2)cc1,1.65% (inactive),0.966,-0.931
C[C@H]1CN([C@@H](C)CO)C(=O)c2cc(NC(=O)Nc3ccc4c(c3)OCO4)ccc2O[C@H]1CN(C)S(=O)(=O)c1ccc(F)cc1,-3.35% (inactive),-0.035,3.46
CCC(O)C1CCN(Cc2cn(-c3ccc(OC)cc3)nc2-c2cccc(F)c2)CC1 (stereo not given),-12.5% (inactive),-11,3.52
C[C@H]1CCCCO[C@@H](CN(C)Cc2ccncc2)[C@@H](C)CN([C@@H](C)CO)C(=O)c2cc(NC(=O)Nc3ccc(F)cc3)ccc2O1,1.44% (inactive),2.48,-0.987
Cc1ccc(CNC(=O)CC2Sc3ccccc3NC2=O)cc1 (stereo not given),11.2% (inactive),14.1,3.46
Cn1cnc(CCNC(=O)C[C@@H]2CC[C@H]3[C@@H](COC[C@@H](O)CN3C(=O)Nc3ccc(Cl)cc3)O2)c1,-23.1% (inactive),-23.2,-3.05
COc1ccc(Br)cc1CN1CCN(C(=O)c2cccc(OC)c2OC)CC1,-28.2% (active),-11.8,1.29
COc1cccc(CN2CC3(CN(Cc4ccccn4)C3)c3c([nH]c4cc(OC)ccc34)[C@@H]2CO)c1,0.969% (inactive),8.73,5.99
CCS(=O)(=O)N1CC(=O)N2[C@H](C1)[C@@H](c1ccc(C#Cc3ccc(F)cc3)cc1)[C@@H]2CO,-26.6% (inactive),-55.5,8.02
O=C(NCCNc1ccccc1[N+](=O)[O-])c1ccccc1F,-8.66% (inactive),7.69,-6.27
CC(C(=O)NC1CCS(=O)(=O)C1)N1C(=O)/C(=C/c2ccc(Cl)cc2)SC1=S (stereo not given),-21.1% (active),-15.7,1.14
Cc1ccccc1-c1cnc2c(c1)C(=O)N([C@H](C)CO)C[C@@H](C)[C@H](CN(C)C(=O)c1cccnc1)O2,2.61% (inactive),12.8,-2.14
CN(C)CCCN(C(=O)c1ccc(S(=O)(=O)N2CCCCCC2)cc1)c1nc2cc3c(cc2s1)OCCO3,-30% (active),-20.1,0.23
Cc1ccc(N2C(=O)S/C(=C/c3cn(C)c4ccccc34)C2=O)cc1,5.23% (inactive),9.33,6.02
CS(=O)(=O)N1CCCCN2[C@H](CO)[C@H](c3ccc(-c4cccc(C#N)c4)cc3)[C@H]2C1,-2.77% (inactive),2.86,1.13

SMILES,GFP signal change (wild-type ribosome),OD600 change [%],RFP signal change [%]
COc1ccc(/C=C2/CCCc3ccccc3C2=O)cc1,-37.4% (inactive),-62.5,-10.8
Cc1ccc(NC(=O)COC(=O)C2C3CC4OC(=O)C2C4C3)cc1Cl (stereo not given),-1.3% (inactive),-3.04,-5.78
O=C(Nc1ccccc1Cl)Nc1cccc2cccnc12,-27.2% (active),-17.3,-8.08
C[C@H]1CN([C@@H](C)CO)C(=O)c2c(c3ccccc3n2C)-c2ccccc2CO[C@@H]1CN(C)CC1CCCCC1,-7.33% (inactive),-38.8,12.5
CN(C(=O)CN(CCO)CC(=O)N(C)C(C)(C)Cc1ccccc1)C(C)(C)Cc1ccccc1,-31.9% (inactive),-35.7,-7.29
C[C@@H]1CN([C@H](C)CO)C(=O)c2cc(NS(=O)(=O)c3ccccc3)ccc2O[C@H]1CN(C)S(=O)(=O)c1ccc(Cl)cc1,-8.38% (inactive),-11.5,2.44
CCCNC(=O)N1C[C@H](C)[C@@H](OC)CN(C)C(=O)c2ccc(NS(=O)(=O)CC(F)(F)F)cc2OC[C@@H]1C,-0.684% (inactive),1.48,-1.07
CC(=O)Nc1cccc(NC(=O)c2ccc3c(c2)CCN3S(C)(=O)=O)c1,-1.52% (inactive),7.81,5.89
CO[C@@H](CN(C)C(=O)c1cnccn1)[C@H](C)CN([C@H](C)CO)S(=O)(=O)c1ccc(C)cc1,1.87% (inactive),2.69,-1.48
O=C(COC(=O)c1ccc(O)cc1O)c1ccc2c(c1)OCCO2,-13.2% (inactive),-20.4,0.835
COc1ccc2c3c(n(C)c2c1)[C@@H](CO)NCC31CCN(CC2CC2)CC1,8.18% (inactive),22.6,-3.19
C=CCn1c(CCc2ccc(OC(C)C)cc2)n[nH]c1=S,-0.285% (inactive),-0.525,1.11
CCOC(=O)C1(CCOc2ccccc2)CCN(Cc2ccc(C#CCCO)cc2)CC1,2.81% (inactive),-4.44,-0.935
C[C@@H]1COCc2cnnn2CC[C@H](Cc2ccccc2)C(=O)N1,1.97% (inactive),6.09,0.175
C[C@@H]1CN([C@@H](C)CO)S(=O)(=O)c2ccc(/C=C/c3ccccc3)cc2O[C@@H]1CN(C)C(=O)Nc1cc(F)ccc1F,-1.81% (inactive),7.09,-0.095
COc1ccc(O)c(C(=O)c2cnc3c(c2)c(-c2ccc(F)cc2)c(C#N)c(=O)n3C)c1,-17% (active),6.31,1.18
COc1cccc(-c2cn(CC[C@H]3CC[C@H](NC(=O)CN(C)C)[C@H](CO)O3)nn2)c1,-0.8% (inactive),-2.58,-0.651
O=C(CN1CCOCC1)Nc1cccc([N+](=O)[O-])c1,31.7% (inactive),26.8,1.38
Cc1ccccc1S(=O)(=O)NC(=O)C1(C)CCN1C(=O)C1(c2ccc(Cl)cc2)CC1 (stereo not given),-15.3% (active),13,7.67
CCCC(=O)Nc1ccc2c(c1)C(=O)N(C)[C@@H]1CC[C@H](CC(=O)NCCOC)O[C@H]1CO2,3.48% (inactive),0.14,0.31
